Screen size: about 290,000 compounds; about 3,000 (1%) were called active. This is one part of a sample in which actives are shown more often than they occur. Values without a mark were called inactive. Cut-off read from the data, not from the text of the source: active = inhibition mostly above about 36% (no sharp cut-off); inactive = mostly below about 34%.
assay: inhibition of NOD1-driven NF-kB reporter – cell-based, luminescence, uHTS, primary screen (AID 1578); conditions: NOD1-driven NF-kB luciferase reporter cells, at 4 µM, stronger effect = higher value;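 note: HEK-293T reporter cells stimulated with the NOD1 agonist gamma-tri-DAP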

Compound	inhibition
O=C(Nc1nc(-c2ccccc2)c(-c2ccccc2)o1)c1ccc(F)cc1	97.4% (active)
O=C1N2c3ccccc3CCc3cccc(c32)C1(O)C(F)(F)F (configuration not stated)	-26.6%
CC(=O)c1cccc(OCC(O)CNCC2CCCCC2)c1 (configuration not stated)	-5.6%
O=C(COc1ccc(Cl)cc1Cl)Nc1ccccc1NS(=O)(=O)c1cccs1	38.6%
COc1ccc(C(=O)C(CN2CCOCC2)c2ccccc2)cc1 (configuration not stated)	38%
CCOC(=O)C1=C(N)Oc2cc(O)ccc2C1c1ccc(C)cc1 (configuration not stated)	-17.2%
CC(=O)N1CCOc2cc(S(=O)(=O)N3CCN(c4ccccc4)CC3)c(Cl)cc21	-30.8%
CN(C(=O)CSc1ccccc1C(=O)O)C1CCCCC1	-26.5%
CCOc1ccccc1NC(=O)CSc1nc2c(c(=O)n1C)SC(C)C2 (configuration not stated)	-16.7%
O=C(NCCc1ccccc1)c1ccc2nccnc2c1	66.7% (active)
CC1=Nc2ccccc2/C1=C\c1sc(Nc2ccc(C)cc2)nc1O	1.1%
CC(=O)N1CN(Cc2ccccn2)Cc2c1sc1c2CCCC1	-11.9%
CCOc1ccc(-c2nc(N)ncc2-c2ccc(OC)cc2)c(O)c1	7.2%
O=S(=O)(c1ccc(S(=O)(=O)n2cnc3ccccc32)cc1)N1CCCCCC1	8.9%
CC1(C)OC2OC(C(=O)N/N=C/c3ccccc3F)C3OC(C)(C)OC3C2O1 (configuration not stated)	-13.7%
O=C(Nc1cccc(S(=O)(=O)NC2=NCCC2)c1)C1CCC1	-32.4%
CC(C)Cc1nc2sc3c(NCc4ccco4)ncnc3c2c2c1COC(C)(C)C2	-25.1%
O=C(CSc1nc2ncc(Br)cc2[nH]1)c1ccc([N+](=O)[O-])cc1	-15.6%
Cc1ccc(C(=O)c2no[n+]([O-])c2C(=O)c2ccc(C)cc2)cc1	18%
CC(=O)Nc1cccc(NC(=O)c2ccc(C(=O)Nc3cccc(NC(C)=O)c3)nc2)c1	-19.3%
Cc1cccc(CCNC(=O)CNS(=O)(=O)c2ccc3nc(C)sc3c2)c1	12.4%
CCOC(=O)Cn1nc(-c2ccccc2)c2ccccc2c1=O	-6.3%
COc1ccc(-c2csc(Nc3ccc(O)cc3)n2)cc1	56.7% (active)
Fc1ccc(NC(=S)Nc2cccnc2)cc1Cl	-27%
COc1ccc(N/N=C(/N=Nc2nc(C)cc(=O)[nH]2)c2ccccc2)cc1	11.2%

Compound	inhibition
CC(C)c1ccccc1NC(=O)COC(=O)c1c2c(nc3ccccc13)CCN(Cc1ccccc1)C2	29.8%
CCOC(=O)C1(CCCc2ccccc2)CCN(C(=O)c2cnc(C)cn2)CC1	2.2%
C=CCN(CC=C)C(=O)c1ccc(OC2CCN(S(=O)(=O)N(C)C)CC2)cc1	-27.3%
Cc1cc(Cl)ccc1NC(=S)N1CCN(Cc2ccccc2)CC1	-13.4%
Cc1cc(N/N=C/c2cccc([N+](=O)[O-])c2)nc(-n2nc(C)cc2C)n1	-14.5%
COc1cc(/C=N/Nc2snc(SC)c2C#N)ccc1O	63.7%
N#C/C(=C\C=C\c1ccccc1)C(=O)NCc1ccco1	19.2%
O=C(CS(=O)(=O)c1cn(CC(=O)N2CCCC2)c2ccccc12)Nc1ccccc1	-8.1%
Cc1ccccc1OCC(=O)Nc1cccc(C(=O)O)c1	92% (active)
CCOC(=O)c1c(C)[nH]c2c1-c1ccccc1C(=O)C2=O	106% (active)
COc1ccc(C(C(=O)NC2CCCCC2)N(C(=O)c2snc(C(N)=O)c2N)c2ccc(OC)cc2OC)cc1 (configuration not stated)	-7.1%
Cc1nccn1CC(=O)N/N=C/c1cc(Br)cs1	-0.6%
COc1ccc(O)c(/C=C2/SC(=S)N(Cc3ccccc3)C2=O)c1	-3.5%
COc1ccc(-c2onc(C)c2C)cc1S(=O)(=O)NCCc1ccco1	2.5%
CC(C)(C)c1ccc(Cn2c(=O)cnc3ccccc32)cc1	48.9% (active)
CCN(CCn1cccn1)Cc1cn[nH]c1-c1cccc2ccccc12	-11.1%
Cc1cc(C2=NNC(=NC3CCCCC3)SC2)c(C)n1-c1c(C)n(C)n(-c2ccccc2)c1=O	2.7%
CCOC(=O)C1=C(C)N(C)C(=S)NC1c1ccc(Cl)cc1Cl (configuration not stated)	-11.6%
COC(=O)C1=C(Cn2cnc3ccccc32)NC(=O)NC1c1cc(C)ccc1C (configuration not stated)	14.7%
O=C(C1=NN[C@@H]2C(=O)N(c3cccc(C(F)(F)F)c3)C(=O)[C@H]12)c1ccc2ccccc2n1	87.5% (active)
CCN(CC)CCNc1cc(C)nc2c1C(=O)C(=O)C=C2N1CCCCC1	101% (active)
COc1cc(/C=C2\C(=O)ON=C2c2ccccc2)cc(Br)c1O	13.8%
Cc1ccccc1OCc1nc2ccccc2c(=O)n1/N=C/c1cccc([N+](=O)[O-])c1	80.1% (active)
CC(=O)Nc1ccc(N=Cc2c(O)c(C(=O)Nc3ccccc3)cc3ccccc23)cc1	39.6%
CCOC(=O)/C(=C\c1ccccc1)C(=O)c1cc(C(C)=O)c(Nc2ccccc2)s1	57.5%

Compound	inhibition
COc1ccc(CCn2c(C)c(C(C)=O)c(C(C)=O)c2C)cc1OC	-23.3%
CSCCC(NC(=O)c1ccccc1)C(=O)Nc1ccc(C)cc1 (configuration not stated)	1.6%
CN(C)c1nc(C=C(C#N)C#N)c(Cl)n1-c1ccc(F)cc1	80.7% (active)
COc1ccc(-n2c(Cc3cccn3C)nnc2SCC(=O)Nc2ccc(C)c(Cl)c2)cc1	75.8% (active)
Cc1ccc(S(=O)(=O)N2CCN=C2SCc2ccccc2)cc1	-1.7%
CCOC(=O)C1=C(C)N=c2s/c(=C\c3ccc(O)c([N+](=O)[O-])c3)c(=O)n2C1c1ccccc1OC (configuration not stated)	8.4%
COc1ccc(C(=O)NCS(=O)(=O)c2ccc(C)cc2)cc1	7.7%
CCCNC(=O)c1onc(CSc2cccc(OC)c2)c1C(=O)NCCC	-4%
CC(=O)Nc1cccc(NC(=O)COc2ccccc2C)c1	40.3%
N#C/C(=C\c1ccncc1)c1nc2c(s1)CCCC2	-9.5%
CC(Nc1nc(-c2ccccc2F)nc2ccccc12)c1ccccc1 (configuration not stated)	-6.1%
Clc1cccc2c3c([nH]c12)CCNC3	0.5%
COc1ccc(C(=O)N(CCc2ccccc2)Cc2ccccc2)c(OC)n1	-5.7%
CCOc1ccc(Nc2ccnc3cc(Cl)ccc23)cc1	5.9%
COc1ccc(NC(=O)c2cc(-c3cc(Cl)ccc3O)n[nH]2)c(OC)c1	-3.3%
O=C(CSc1nnc(-c2ccccc2)n1-c1ccccc1)c1cccs1	-1.9%
Cc1cccc(OCCOC(=O)C2CCN(S(=O)(=O)c3ccc(C)c(C)c3)CC2)c1	-9.6%
COCC(=O)OCn1nnc2ccccc2c1=O	3.6%
CCSc1n[nH]c2nc3c(c(=O)n12)C1(CCCCC1)Cc1ccccc1-3	-13.1%
O=[N+]([O-])c1cc([N+](=O)[O-])c(Oc2cccnc2Br)cc1NN1CCCCC1	5.9%
COc1ccc(CN(C)C(=O)c2ccc(COc3ccccc3)cc2)c(OC)c1	-11.1%
CCCCc1nc2ccc(S(=O)(=O)O)cc2[nH]1	7.8%
O=C(O)CCc1cc(I)c(Oc2ccc(O)c(I)c2)c(I)c1	51.7% (active)
CCOC(=O)N1CCN(C(=O)c2ccc(CNS(=O)(=O)c3ccc(C)cc3)cc2)CC1	-13.1%
COc1ccc(NC(=O)Cn2c3ccc(OC)cc3c3nc4n(c(=O)c32)CCS4)cc1	-15.9%

Compound	inhibition
O=C(Nc1nc(-c2ccc(Br)cc2)cs1)c1cccnc1	-26.9%
COc1cc(Cl)ccc1OCc1cc(C(=O)N(C)Cc2cccc3cnccc23)no1	11.4%
CCOC(=O)c1ccccc1NC(=O)c1cc2ccccc2o1	-31.6%
Cc1noc(C)c1C(=O)OCC(=O)Nc1ccccc1Oc1ccccc1	-14%
Cc1ccc(NC(=O)CSc2nnc(C)n2CC2CCCO2)cc1 (configuration not stated)	-27.7%
O=C(Nc1ncc([N+](=O)[O-])s1)c1cccc([N+](=O)[O-])c1	10.4%
Cc1ccccc1C(=O)Nc1ccccn1	-7.2%
Cc1nc2ccc(NC(=O)c3ccc(S(=O)(=O)N(C)c4ccccc4)cc3)cc2s1	17.6%
CCOC(=O)N/N=C/c1c(C)c(C(=O)c2ccc(F)cc2)n2ccccc12	48.9% (active)
c1ccc(OCCOCCN2CCOCC2)cc1	7.9%
COc1ccc(CNC(=O)CCSCc2ccccc2C)cc1	49.7% (active)
Cc1ccc(NC(=O)CSc2nc(N)c3c4c(sc3n2)CSC(C)(C)C4)cc1	22.5%
NC(=O)c1c(NC(=O)C(=O)NCCCN2CCOCC2)sc2c1CCCC2	6%
O=C(CN1CCc2ccccc2C1)NCC(=O)Nc1ccc(F)cc1	-25.2%
CCn1nc(C)c(Br)c1Nc1ccc(Br)cc1	7.5%
O=C(c1c[nH]c2ccccc12)C(Cl)c1ccccc1 (configuration not stated)	96.9% (active)
Clc1nc(Oc2ccccc2)nc(-c2cn(-c3ccccc3)c3ccccc23)n1	-9.4%
CCOc1ccc(NCCC(O)c2ccc(F)cc2)cc1 (configuration not stated)	34.5% (active)
COc1cc(/C=C2/C(=O)NN(c3ccc(F)cc3)C2=O)cc(Cl)c1O	12.2%
Cc1cc(NS(=O)(=O)c2ccc(NC(=O)c3ccco3)cc2)no1	9.2%
CCCOc1ccc2cc(-c3ccccn3)c(=O)oc2c1	41.1%
Cc1[nH]n(-c2ccccc2)c(=O)c1/C=N/N1CCOCC1	6.6%
